This is an account of results in article PMC5913336, “True equilibrium measurement of transcription factor-DNA binding affinities using automated polarization microscopy”.

The assay deals with T1, Pan (Drosophila melanogaster, UniProt P91943 258-356).
T1 sequence: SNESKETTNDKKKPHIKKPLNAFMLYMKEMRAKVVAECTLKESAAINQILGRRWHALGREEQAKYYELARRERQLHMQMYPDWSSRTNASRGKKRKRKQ
Description: FP; 33 mM phosphate pH 7.0, 90 mM NaCl, 0.01% Tween 20, 0.1 mM DTT, 0.5% agarose; room temperature. As to conditions: tags: N-GST (pGEX-6P-1, kept); dsDNA, one strand shown.
For the sequence AGTCTTTGCTAAA, the binding signal was 2.06 Kd / Kd of best base at the position.

AGTCTTTGAGAAA: the binding signal is 1.72 Kd / Kd of best base at the position.

For the sequence AGGCTTTGATAAA, the binding signal was 4.74 Kd / Kd of best base at the position.

For AGTCTTTAATAAA, the binding signal was 4.58 Kd / Kd of best base at the position.

In the case of AGTCTTTGACAAA, the binding signal was 4.34 Kd / Kd of best base at the position.

For the sequence AGTCTTTGGTAAA, the binding signal is 1.21 Kd / Kd of best base at the position.

Regarding AGTCTTTGATGAA, the binding signal was 1.49 Kd / Kd of best base at the position.

Turning to AGTCTTCGATAAA, the binding signal was 7.5 Kd / Kd of best base at the position.

AGTATTTGATAAA: the binding signal is 5.89 Kd / Kd of best base at the position.

On to ACTCTTTGATAAA, for which the binding signal is 1.97 Kd / Kd of best base at the position.

Consider AGTCTCTGATAAA, for which the binding signal was 9.73 Kd / Kd of best base at the position.

For CGTCTTTGATAAA, the binding signal is 2.92 Kd / Kd of best base at the position.

For the sequence AGTCTTGGATAAA, the binding signal is 5.87 Kd / Kd of best base at the position.

On to AGTCTTAGATAAA, for which the binding signal is 10.4 Kd / Kd of best base at the position.

On to AGCCTTTGATAAA, for which the binding signal was 2.89 Kd / Kd of best base at the position.

With GGTCTTTGATAAA, the binding signal is 1.08 Kd / Kd of best base at the position.

Take AGTCTTTGTTAAA: the binding signal is 4.66 Kd / Kd of best base at the position.

For AGTCTTTGATACA, the binding signal is 2.07 Kd / Kd of best base at the position.

On to AATCTTTGATAAA, for which the binding signal is 6.88 Kd / Kd of best base at the position.

On to AGTCTTTTATAAA, for which the binding signal is 3.15 Kd / Kd of best base at the position.

AGTCTTTGATATA: the binding signal was 1.14 Kd / Kd of best base at the position.

As to AGTCTGTGATAAA, the binding signal is 7.87 Kd / Kd of best base at the position.

As for AGTCTATGATAAA, the binding signal was 8.1 Kd / Kd of best base at the position.

For the sequence TGTCTTTGATAAA, the binding signal is 1.34 Kd / Kd of best base at the position.

Consider AGTCTTTGATAAC, for which the binding signal is 4.04 Kd / Kd of best base at the position.

Regarding AGTTTTTGATAAA, the binding signal is 5.89 Kd / Kd of best base at the position.

As to AGTCTTTGATTAA, the binding signal was 1.63 Kd / Kd of best base at the position.

With ATTCTTTGATAAA, the binding signal was 1.9 Kd / Kd of best base at the position.

For AGTCTTTGATAGA, the binding signal is 1.78 Kd / Kd of best base at the position.

As for AGTCTTTGATAAT, the binding signal was 1.35 Kd / Kd of best base at the position.

As to AGACTTTGATAAA, the binding signal was 1.18 Kd / Kd of best base at the position.

As to AGTCGTTGATAAA, the binding signal was 9.13 Kd / Kd of best base at the position.

For the sequence AGTCTTTCATAAA, the binding signal was 8.7 Kd / Kd of best base at the position.

With AGTCTTTGAAAAA, the binding signal was 2.52 Kd / Kd of best base at the position.

In the case of AGTCTTTGATCAA, the binding signal was 2.02 Kd / Kd of best base at the position.

In the case of AGTCTTTGATAAA, the Kd is ~73 nM.

For AGTGTTTGATAAA, the binding signal was 2.49 Kd / Kd of best base at the position.
